For 19 compounds, Potency results are on record in PubChem BioAssay (NCATS).

Results filed as inconclusive are left out. Active and inactive are the calls of the source. Calls come from the whole dose curve; as a rule, active = well fitted curve in the direction sought with a large enough effect; inconclusive = small, poorly fitted or top-dose-only effect, or another doubt; inactive = no such curve, though single readings can be large; an effect the other way counts as inactive or inconclusive.

Experiment [1] can be described thus: Quantitative High-Throughput drug screen in 47 multiple myeloma cell lines against the NCATS MIPE library collection: JIM3_ECACC cell viability assay (AID 1918963; note: nearly all actives have a fitted effect of over 35% in size). The essentials: (§1)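 CellTiter-Glo luminescence (ATP) after 48 h compound exposure, 37C/5% CO2; 500 cells/well; MIPE 4.0 approved/investigational drugs pinned in; DMSO = 100%, media only = 0% viability.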

Experiment [2] is described as follows: Quantitative High-Throughput drug screen in 47 multiple myeloma cell lines against the NCATS MIPE library collection: JIM1_ECACC cell viability assay (AID 1918964). The essentials:
(§2)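 Steps: seed 500 cells per well; pin-transfer MIPE 4.0 library; incubate 48 h at 37C, 5% CO2, humidified; add CellTiter-Glo, 5 min room temperature; read luminescence.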

The nature of experiment [3]: Quantitative High-Throughput drug screen in 47 multiple myeloma cell lines against the NCATS MIPE library collection: INA6_PLB cell viability assay (AID 1918965; note: nearly all actives have a fitted effect of over 55% in size). The essentials:
(§3)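 Myeloma cells (500 per well) were exposed to MIPE 4.0 compounds by pin transfer and incubated 48 hours at 37C, 5% CO2. Viability was read as ATP by CellTiter-Glo luminescence, normalised to DMSO (100%) and media-only (0%) wells.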

Experiment [4] can be described thus: Quantitative High-Throughput drug screen in 47 multiple myeloma cell lines against the NCATS MIPE library collection: JJN3_DSMZ cell viability assay (AID 1918966; note: nearly all actives have a fitted effect of over 50% in size). The essentials:
as §2

The nature of experiment [5]: Quantitative High-Throughput drug screen in 47 multiple myeloma cell lines against the NCATS MIPE library collection: H1112_PLB cell viability assay (AID 1918967; note: nearly all actives have a fitted effect of over 30% in size). The essentials: as §2
Experiment [6] is described as follows: Quantitative High-Throughput drug screen in 47 multiple myeloma cell lines against the NCATS MIPE library collection: Karpas25_ECACC cell viability assay (AID 1918968; note: nearly all actives have a fitted effect of over 35% in size). The essentials:
as §2

Experiment [7] in a line: Quantitative High-Throughput drug screen in 47 multiple myeloma cell lines against the NCATS MIPE library collection: KMS27_JCRB cell viability assay (AID 1918970). Note: nearly all actives have a fitted effect of over 30% in size. Conditions: KMS27 myeloma cells, CellTiter-Glo ATP viability, 48 h; viability (% of DMSO): at 45.8 µM (top of the series). The essentials: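 KMS27_JCRB myeloma cells, 500 per well, exposed 48 h at 37 C, 5% CO2 to MIPE 4.0 compounds. Viability from ATP by CellTiter-Glo luminescence, normalized to DMSO (100%) and medium-only (0%) wells.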
For orientation: ATP-based viability assays read luminescence as a measure of living cells.

Experiment [8] can be described thus: Quantitative High-Throughput drug screen in 47 multiple myeloma cell lines against the NCATS MIPE library collection: KMS12BM_JCRB cell viability assay (AID 1918971). Note: nearly all actives have a fitted effect of over 35% in size. The essentials: as §2
A short description of experiment [9]: Quantitative High-Throughput drug screen in 47 multiple myeloma cell lines against the NCATS MIPE library collection: KMS12PE_JCRB cell viability assay (AID 1918972). Note: nearly all actives have a fitted effect of over 30% in size. The essentials:
as §3

The nature of experiment [10]: Quantitative High-Throughput drug screen in 47 multiple myeloma cell lines against the NCATS MIPE library collection: KHM11_PLB cell viability assay (AID 1918962). Note: nearly all actives have a fitted effect of over 35% in size. The essentials: as §1
Potency is the fitted concentration of half-maximal effect.

Regarding `COc1ccc(-c2oc3c(CC=C(C)C)c(O)cc(O)c3c(=O)c2O)cc1`, the Potency result in experiment [1], in experiment [2] and in experiment [7] was “inactive” each time. The Potency is 16.6 µM (active) in experiment [3], 18.7 µM (active) in [4], 16.6 µM (active) in experiment [5] and 14.8 µM (active) in [6].

Turning to `CN1CCN(c2ncc(-c3cc(Cl)cc(Cl)c3Cl)c(N)n2)CC1`, the Potency entry in [1] and in [8] was “inactive” in each case. Besides, the figures for the Potency in [2] and in experiment [3] were 23.5 µM (active) and 13.2 µM (active), respectively.

Take `CN[C@@H](C)[C@H]1[C@H](O)C[C@@]2(C)[C@@H]3CC[C@H]4C(C)(C)[C@@H](NC)CC[C@@]45C[C@@]35CC[C@]12C`: the Potency result in [1], in experiment [2], in experiment [3], in experiment [4], in experiment [5] and in experiment [6] was “inactive” each time. Moreover, the Potency entry in experiment [7] was “inactive”.

Turning to `CN[C@H]1[C@@H](O[C@@H]2[C@H](O[C@@H]3[C@@H](O)[C@@H](O)[C@@H](N=C(N)N)[C@@H](O)[C@@H]3N=C(N)N)O[C@H](C)[C@@]2(O)C=O)O[C@@H](CO)[C@@H](O)[C@H]1O`, the Potency result in experiment [1], in experiment [2], in experiment [3], in experiment [5], in experiment [6] and in experiment [7] was “inactive” in each case. The Potency result in experiment [8] and in experiment [9] was “inactive” in each case.

Take `CCOC(=O)[C@H](CCc1ccccc1)N[C@@H](C)C(=O)N1CCCC1C(=O)O` (stereo not given in full): the Potency entry in experiment [10], in experiment [4], in [5], in experiment [6], in experiment [8] and in experiment [9] was “inactive” in each case.

Take `COc1cccc(OC)c1-c1cc(C(=O)NC2(C(=O)O)C3CC4CC(C3)CC2C4)nn1-c1ccnc2cc(Cl)ccc12` (stereo not given): the Potency result in [10], in experiment [5], in [6], in [7] and in experiment [9] was “inactive” each time.

For `CO[C@H]1/C=C\O[C@@]2(C)Oc3c(C)c(O)c4c(O)c(c(C=NN5CCN(C6CCCC6)CC5)c(O)c4c3C2=O)NC(=O)C(C)=CC=C[C@H](C)[C@H](O)[C@@H](C)[C@@H](O)[C@@H](C)[C@H](OC(C)=O)[C@H]1C`, the Potency in experiment [10] is 0.118 µM (active); in experiment [4], 6.62 µM (active); in [5], 1.18 µM (active); in experiment [6], 0.0235 µM (active); in [8], 6.62 µM (active).

As to `CC1(COc2ccc3c(c2)ncn3-c2ccc3cccc(N4CCC(N)CC4)c3n2)COC1`, the Potency in experiment [10] was 0.0148 µM (active); in experiment [4] it was 0.418 µM (active); in [5] it was 0.0083 µM (active); in experiment [8] it was 11.8 µM (active).

For the compound `Nc1ncnc2c1c(-c1cccc(OCc3ccccc3)c1)cn2C1CC(CN2CCC2)C1` (stereo not given), the Potency is 0.332 µM (active) in experiment [1]; 0.469 µM (active) in [2]; 20.9 µM (active) in experiment [3]; 4.69 µM (active) in [4]; 1.18 µM (active) in [6]; 1.87 µM (active) in experiment [7]. Moreover, the Potency in experiment [9] was 16.6 µM (active).

As to `O=C(NC[C@H](O)CO)c1ccncc1Nc1ccc(I)cc1F`, the Potency in experiment [1] was 14.8 µM (active); in [2] it was 2.35 µM (active); in experiment [3], 5.9 µM (active); in [5] it was 13.2 µM (active); in [6] it was 6.62 µM (active); in experiment [7], 1.48 µM (active). The Potency in [9] was 14.8 µM (active).

In the case of `Cc1[nH]c(C=C2C(=O)Nc3ccc(S(=O)(=O)N(C)c4cccc(Cl)c4)cc32)c(C)c1C(=O)N1CCN(C)CC1`, the Potency was 20.9 µM (active) in experiment [1]; 9.35 µM (active) in experiment [2]; 11.8 µM (active) in [3]; 20.9 µM (active) in experiment [4]; 20.9 µM (active) in experiment [5]; 7.43 µM (active) in experiment [6]. In addition, the values for the Potency in [7], in [8] and in experiment [9] were 5.9 µM (active), 26.4 µM (active) and 7.43 µM (active), respectively.

For `CCCCCOC(=O)Nc1nc(=O)n([C@@H]2O[C@H](C)[C@@H](O)C2O)cc1F` (stereo not given in full), the Potency result in experiment [1], in experiment [2], in experiment [4], in [5], in experiment [7] and in experiment [8] was “inactive” each time. The Potency result in [9] is “inactive”. In addition, the Potency in experiment [6] is 18.7 µM (active).

Turning to `CC(C)(C)c1[nH]cnc1C=c1[nH]c(=O)c(=Cc2ccccc2)[nH]c1=O`, the Potency result in experiment [1] and in experiment [2] was “inactive” each time. In addition, in experiment [4], the Potency is 0.0481 µM (active).

Consider `COc1nc(C)cnc1NS(=O)(=O)c1cccnc1-c1ccc(-c2nnco2)cc1`, for which the Potency result in experiment [1], in experiment [2], in experiment [3], in experiment [5], in experiment [7] and in experiment [9] was “inactive” throughout. In addition, in experiment [4], the Potency was 1.87 µM (active).

Turning to `Clc1ccc(COC(Cn2ccnc2)c2ccc(Cl)cc2Cl)c(Cl)c1` (stereo not given), the Potency in experiment [1] was 20.9 µM (active); in experiment [2], 26.4 µM (active); in experiment [3] it was 20.9 µM (active); in experiment [5], 18.7 µM (active); in experiment [6], 18.7 µM (active); in [8] it was 20.9 µM (active). For the same compound, the Potency in [9] was 18.7 µM (active).

In the case of `C[C@@H](NC(=O)c1ncnc(N)c1Cl)c1ncc(C(=O)Nc2cc(C(F)(F)F)c(Cl)cn2)s1`, the Potency in experiment [10] is 5.26 µM (active); in experiment [4], 18.7 µM (active); in experiment [5], 16.6 µM (active).

In the case of `O=C(C=Cc1ccc(O)cc1)c1ccc(O)cc1O`, the Potency in [1] was 20.9 µM (active); in experiment [2], 4.69 µM (active); in experiment [3], 3.32 µM (active); in experiment [4], 14.8 µM (active); in experiment [6], 23.5 µM (active); in experiment [8], 20.9 µM (active). Also, in experiment [9], the Potency is 14.8 µM (active).

Consider `CC(C)=CCCC(C)=CCCC(C)=CCCC(C)=CCCC(C)=CCCC(C)=CCCC(C)=CCCC(C)=CCCC(C)=CCO`, for which the Potency entry in [1], in experiment [2], in experiment [3], in experiment [5], in experiment [6] and in experiment [7] was “inactive” in each case. The Potency entry in [8] and in [9] was “inactive” throughout.

As for `CN(C(Cc1ccc(OS(=O)(=O)c2cccc3cnccc23)cc1)C(=O)N1CCN(c2ccccc2)CC1)S(=O)(=O)c1cccc2cnccc12` (stereo not given), the Potency in experiment [1] is 6.62 µM (active); in experiment [2] it was 1.87 µM (active); in experiment [3] it was 3.72 µM (active); in experiment [4], 5.9 µM (active); in [5] it was 8.33 µM (active); in experiment [6], 11.8 µM (active). Besides, the figures for the Potency in experiment [8] and in experiment [9] were 10.5 µM (active) and 5.26 µM (active), respectively.
